# The whole screen tested about 5,700 compounds, of which about 85 (1%) were called active. No stated cut-off is given here; in the data, active means p53-positive nuclei above about 36% (passing the limit was not always enough); inactive means the rest. Many of the other results were omitted from the sample, so actives are more common in it than they were.
# Columns and labels:
# [1] = p53 stabilisation in HPV-positive human cells, imaging, p53-positive nuclei imaging, 24 h, 48 h (AID 1508601); details: 24/48 h
# [2] = molecular target: Cellular tumor antigen p53 (Homo sapiens) (UniProt P04637); assay: as above; details: 24/48 h, stronger effect = higher value
# Cellular tumor antigen p53 (Homo sapiens), sequence (P04637 whole entry, looked up): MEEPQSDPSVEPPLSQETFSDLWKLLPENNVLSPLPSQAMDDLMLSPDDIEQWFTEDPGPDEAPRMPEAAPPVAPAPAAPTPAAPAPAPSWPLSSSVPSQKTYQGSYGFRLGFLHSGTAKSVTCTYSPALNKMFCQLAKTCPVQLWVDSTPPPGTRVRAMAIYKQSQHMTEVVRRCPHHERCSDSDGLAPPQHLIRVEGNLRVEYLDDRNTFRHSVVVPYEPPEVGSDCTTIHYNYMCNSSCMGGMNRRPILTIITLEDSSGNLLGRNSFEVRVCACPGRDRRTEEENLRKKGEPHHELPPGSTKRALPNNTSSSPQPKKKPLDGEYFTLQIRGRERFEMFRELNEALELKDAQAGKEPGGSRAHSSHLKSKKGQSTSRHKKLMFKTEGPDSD
# [3] = measured here: cell number at 24 h, Library stock concentration: 3.33 mM
# [4] = measured here: cell number at 24 h, Library stock concentration: 10 mM
# [5] = measured here: cell number at 48 h, Library stock concentration: 3.33 mM
# [6] = measured here: cell number at 48 h, Library stock concentration: 10 mM
# [7] = Library stock concentration: 3.33 mM
# [8] = Library stock concentration: 10 mM
# [9] = measured here: p53 positive nuclei at 24 h, Library stock concentration: 3.33 mM
# [10] = measured here: p53 positive nuclei at 24 h, Library stock concentration: 10 mM
smiles,measurement,setting,value
COc1cc(OC)c2c(=O)[nH]c(-c3cc(C)c(OCCO)c(C)c3)nc2c1,"nuclei count, normalised","[1]; measured here: cell number at 24 h, Library stock concentration: 46 uM",114%
same,"nuclei count, normalised","[1]; measured here: cell number at 24 h, Library stock concentration: 278 uM",107%
same,"nuclei count, normalised","[1]; measured here: cell number at 24 h, Library stock concentration: 1.67 mM",118%
same,"nuclei count, normalised",[1]; [3],108%
same,"nuclei count, normalised",[1]; [4],109%
same,"nuclei count, normalised","[1]; measured here: cell number at 48 h, Library stock concentration: 46 uM",111%
same,"nuclei count, normalised","[1]; measured here: cell number at 48 h, Library stock concentration: 278 uM",108%
same,"nuclei count, normalised","[1]; measured here: cell number at 48 h, Library stock concentration: 1.67 mM",107%
same,"nuclei count, normalised",[1]; [5],103%
same,"nuclei count, normalised",[1]; [6],108%
same,"p53-positive nuclei, normalised",[2]; Library stock concentration: 46 uM,0.0206% (inactive)
same,"p53-positive nuclei, normalised",[2]; Library stock concentration: 278 uM,0.323% (inactive)
same,"p53-positive nuclei, normalised",[2]; Library stock concentration: 1.67 mM,0.07% (inactive)
same,"p53-positive nuclei, normalised",[2]; [7],0.152% (inactive)
same,"p53-positive nuclei, normalised",[2]; [8],-0.223% (inactive)
same,"p53-positive nuclei, normalised","[2]; measured here: p53 positive nuclei at 24 h, Library stock concentration: 46 uM",-0.102%
same,"p53-positive nuclei, normalised","[2]; measured here: p53 positive nuclei at 24 h, Library stock concentration: 278 uM",0.166%
same,"p53-positive nuclei, normalised","[2]; measured here: p53 positive nuclei at 24 h, Library stock concentration: 1.67 mM",-0.00477%
same,"p53-positive nuclei, normalised",[2]; [9],0.0179%
same,"p53-positive nuclei, normalised",[2]; [10],-0.153%
OC(c1cc(C(F)(F)F)nc2c(C(F)(F)F)cccc12)[C@H]1CCCCN1 (some centres undefined),"nuclei count, normalised","[1]; measured here: cell number at 24 h, Library stock concentration: 500 nM",110%
same,"nuclei count, normalised","[1]; measured here: cell number at 24 h, Library stock concentration: 1.5 uM",109%
same,"nuclei count, normalised","[1]; measured here: cell number at 24 h, Library stock concentration: 4.6 uM",109%
same,"nuclei count, normalised","[1]; measured here: cell number at 24 h, Library stock concentration: 13.7 uM",101%
same,"nuclei count, normalised","[1]; measured here: cell number at 24 h, Library stock concentration: 41 uM",117%
same,"nuclei count, normalised","[1]; measured here: cell number at 24 h, Library stock concentration: 123 uM",109%
same,"nuclei count, normalised","[1]; measured here: cell number at 24 h, Library stock concentration: 370 uM",109%
same,"nuclei count, normalised","[1]; measured here: cell number at 24 h, Library stock concentration: 1.111 mM",110%
same,"nuclei count, normalised",[1]; [3],95.3%
same,"nuclei count, normalised","[1]; measured here: cell number at 24 h, Library stock concentration: 3.333 mM",112%
same,"nuclei count, normalised",[1]; [4],86.2%
same,"nuclei count, normalised","[1]; measured here: cell number at 48 h, Library stock concentration: 500 nM",105%
same,"nuclei count, normalised","[1]; measured here: cell number at 48 h, Library stock concentration: 1.5 uM",105%
same,"nuclei count, normalised","[1]; measured here: cell number at 48 h, Library stock concentration: 4.6 uM",112%
same,"nuclei count, normalised","[1]; measured here: cell number at 48 h, Library stock concentration: 13.7 uM",103%
same,"nuclei count, normalised","[1]; measured here: cell number at 48 h, Library stock concentration: 41 uM",120%
same,"nuclei count, normalised","[1]; measured here: cell number at 48 h, Library stock concentration: 123 uM",113%
same,"nuclei count, normalised","[1]; measured here: cell number at 48 h, Library stock concentration: 370 uM",110%
same,"nuclei count, normalised","[1]; measured here: cell number at 48 h, Library stock concentration: 1.111 mM",113%
same,"nuclei count, normalised",[1]; [5],94.9%
same,"nuclei count, normalised","[1]; measured here: cell number at 48 h, Library stock concentration: 3.333 mM",116%
same,"nuclei count, normalised",[1]; [6],99.6%
same,"p53-positive nuclei, normalised",[2]; Library stock concentration: 500 nM,-0.00517% (inactive)
same,"p53-positive nuclei, normalised",[2]; Library stock concentration: 1.5 uM,-0.125% (inactive)
same,"p53-positive nuclei, normalised",[2]; Library stock concentration: 4.6 uM,0.0484% (inactive)
same,"p53-positive nuclei, normalised",[2]; Library stock concentration: 13.7 uM,-0.00344% (inactive)
same,"p53-positive nuclei, normalised",[2]; Library stock concentration: 41 uM,-0.185% (inactive)
same,"p53-positive nuclei, normalised",[2]; Library stock concentration: 123 uM,-0.102% (inactive)
same,"p53-positive nuclei, normalised",[2]; Library stock concentration: 370 uM,-0.0936% (inactive)
same,"p53-positive nuclei, normalised",[2]; Library stock concentration: 1.111 mM,-0.065% (inactive)
same,"p53-positive nuclei, normalised",[2]; [7],4.69% (inactive)
same,"p53-positive nuclei, normalised",[2]; Library stock concentration: 3.333 mM,-0.144% (inactive)
same,"p53-positive nuclei, normalised",[2]; [8],1.04% (inactive)
same,"p53-positive nuclei, normalised","[2]; measured here: p53 positive nuclei at 24 h, Library stock concentration: 500 nM",0.0755%
same,"p53-positive nuclei, normalised","[2]; measured here: p53 positive nuclei at 24 h, Library stock concentration: 1.5 uM",-0.239%
same,"p53-positive nuclei, normalised","[2]; measured here: p53 positive nuclei at 24 h, Library stock concentration: 4.6 uM",-0.0294%
same,"p53-positive nuclei, normalised","[2]; measured here: p53 positive nuclei at 24 h, Library stock concentration: 13.7 uM",-0.185%
same,"p53-positive nuclei, normalised","[2]; measured here: p53 positive nuclei at 24 h, Library stock concentration: 41 uM",-0.239%
same,"p53-positive nuclei, normalised","[2]; measured here: p53 positive nuclei at 24 h, Library stock concentration: 123 uM",-0.134%
same,"p53-positive nuclei, normalised","[2]; measured here: p53 positive nuclei at 24 h, Library stock concentration: 370 uM",-0.187%
same,"p53-positive nuclei, normalised","[2]; measured here: p53 positive nuclei at 24 h, Library stock concentration: 1.111 mM",-0.0384%
same,"p53-positive nuclei, normalised",[2]; [9],2.85%
same,"p53-positive nuclei, normalised","[2]; measured here: p53 positive nuclei at 24 h, Library stock concentration: 3.333 mM",-0.036%
same,"p53-positive nuclei, normalised",[2]; [10],1.37%
